Screens from PubChem BioAssay.
Compounds with a hit are over-represented: about 8.9% of the library has one in this group of screens.
NPSR antagonist: blocks cAMP signaling of the human neuropeptide S receptor | 1% of 220,000 active | CHO-NPSR cells, cAMP TR-FRET, antagonist mode | AID 1461 | Potency, µM (series often up to 38.3 µM), usual class: inhibitors | Q6W5P4; further: nearly all actives have a fitted effect of over 50% in size
IMPase Li inh: IMPase inhibition in cells with lithium potentiation | CHO-M1 cells, IP1 TR-FRET (IP-One), carbachol + lithium | Potency, µM (highest dose often 59.4 µM), usual class: inhibitors | 0.35% of 210,000 active | AID 1457;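 further: IP1 builds up when IMPase is blocked and the TR-FRET signal falls; nearly all actives have a fitted effect of over 50% in size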
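Concentration–response in CHO-M1 cells, lithium-potentiated; 30 min at 37C. IP1 detected by competitive TR-FRET after 10 min lysis at RT. Hill-fitted AC50.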
IMPase cell inh: membrane-permeable compound that blocks inositol monophosphatase; CHO-M1 cells, IP1 accumulation, HTRF TR-FRET ratio; inhibition (IP1 accumulation), % at 46.1 µM; 120,000 tested, under 10 active; active means well fitted curve in the direction sought with a large enough effect in the signal ratio, not every such curve was filed as active; inconclusive means small, poorly fitted or top-dose-only effect, or a change in a side signal; inactive means no such curve, though single readings can be large or run the other way; the % refers to the signal ratio;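 further: cells stimulated with carbachol in lithium chloride buffer; higher means more IMPase inhibition seen as more IP1 and lower FRET ratio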
Target sequence (P97697 whole entry, looked up): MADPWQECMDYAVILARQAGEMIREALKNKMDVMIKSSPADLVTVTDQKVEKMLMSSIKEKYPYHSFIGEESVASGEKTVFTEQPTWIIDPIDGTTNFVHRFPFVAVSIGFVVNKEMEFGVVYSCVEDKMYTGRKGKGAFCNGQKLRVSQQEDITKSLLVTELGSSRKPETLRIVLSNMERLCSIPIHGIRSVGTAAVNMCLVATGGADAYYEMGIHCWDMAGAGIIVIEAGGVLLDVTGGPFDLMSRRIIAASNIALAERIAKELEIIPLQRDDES
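CHO-M1, 2000 cells/well, cultured 16–30 h; cpd up to 46 uM; carbachol (50 uM solution, stimulation buffer w/ 50 mM LiCl, pH 7.4), 30 min 37C; IP-One TR-FRET, 10 min RT; Ex 320/Em 665, 620; Hill-fit AC50.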
ALDH1A1 inh: blocks purified human ALDH1A1 activity | P00352 | Purified ALDH1A1, NADH fluorescence, propionaldehyde substrate | Potency, µM (titrated, usually from 75.3 µM), hits mostly inhibitors | 7.3% of 220,000 active; active means well fitted inhibition curve with a large enough effect, not every such curve was filed as active; inconclusive means small, poorly fitted or top-dose-only effect, or another doubt; inactive means no such curve, though single readings can be large or run the other way
HPGD block: HPGD (human) dehydrogenase inhibition. P15428. purified HPGD, NADH fluorescence kinetic, PGE2 substrate. Potency, µM, usual class: inhibitors. 4.3% of 150,000 active; active means well fitted inhibition curve with a large enough effect, not every such curve was filed as active; inconclusive means small, poorly fitted or top-dose-only effect, or another doubt; inactive means no such curve, though single readings can be large or run the other way
Target sequence (P15428 whole entry, looked up): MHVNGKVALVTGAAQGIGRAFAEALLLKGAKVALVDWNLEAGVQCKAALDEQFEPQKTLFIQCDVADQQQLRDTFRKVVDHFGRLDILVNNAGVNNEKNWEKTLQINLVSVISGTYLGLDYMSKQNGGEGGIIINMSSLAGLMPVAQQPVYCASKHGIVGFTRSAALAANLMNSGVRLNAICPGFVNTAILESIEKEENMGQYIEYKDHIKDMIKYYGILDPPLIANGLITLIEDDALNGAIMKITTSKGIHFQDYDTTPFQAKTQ
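NADH formation kinetics: reaction with 30 uM PGE2 and 1 mM NAD+ (final), 20 nM enzyme, Tris-HCl pH 8 with Tween 20, after 15 min compound preincubation at room temperature. Fluorescence change, last versus first of five reads.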
ALOX12 inhib: inhibitors of human 12-lipoxygenase (ALOX12); P18054; purified 12-hLO, xylenol orange hydroperoxide absorbance; Potency, µM (top dose mostly 57.1 µM), most hits filed as inhibitors; 0.12% of 150,000 active; AID 1452; further: nearly all actives have a fitted effect of over 55% in size
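Hydroperoxide formation by human 12-lipoxygenase from 40 uM arachidonic acid was followed colorimetrically via ferric-xylenol orange complex, using the 573/405 nm absorbance ratio. Enzyme concentration was 150 nM, with 30 min reaction at room temperature.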
A number is an active result; n = inactive; u = inconclusive; x = no result shown. Unless noted, the call rests on the fitted dose curve; in most records, active means well fitted curve in the direction sought with a large enough effect; inconclusive means small, poorly fitted or top-dose-only effect, or another doubt; inactive means no such curve, though single readings can be large; an effect the other way counts as inactive or inconclusive.

SMILES	NPSR antagonist	IMPase Li inh	IMPase cell inh	ALDH1A1 inh	HPGD block	ALOX12 inhib
Cc1cccc(-n2cc(-c3ccccc3)c3c(N4CCOCC4)ncnc32)c1	n	n	x	18µM	x	x
Cc1c(C(c2cc3c(cc2Br)OCO3)c2c(C)n(C)n(-c3ccccc3)c2=O)c(=O)n(-c2ccccc2)n1C	n	n	n	n	n	n
COc1ccc(/C=N/NC(=O)CSc2ccccc2)cc1OC	n	n	x	u	n	n
COCc1cc(Sc2ccc(Br)cc2)nc(-c2ccccc2)n1	n	n	n	n	n	n
CCC(=O)Nc1ccc(C(=O)c2ccccc2)cc1	n	n	n	u	14µM	n
O=c1[nH]c(-c2cccnc2)nc2ccccc12	n	n	n	n	18µM	n
O=C(c1ccco1)N1CCN(S(=O)(=O)Cc2ccccc2Cl)CC1	n	n	x	10µM	x	x
NS(=O)(=O)c1ccc(NC=C2C(=O)OC3(CCCCC3)OC2=O)cc1	n	n	u	1.9µM	35µM	n
COc1ccc(N=C2SC(CC(=O)Nc3ccccc3OC)C(=O)N2Cc2ccco2)cc1 (stereo not drawn)	n	n	x	n	u	n
COc1cc(C)c(Cc2cnc(N)nc2N)cc1OC	n	x	x	x	x	x
CCCN1CCC(=NNC(=O)c2ccc(Br)o2)CC1	n	n	n	13µM	n	n
CC1CCCCC1NC(=O)COC(=O)c1ccccn1 (stereo not drawn)	n	n	n	n	n	n
O=C(CN(C(=O)Cn1nnc(-c2cccs2)n1)c1ccc2c(c1)OCCO2)NCc1ccccc1	n	n	n	u	n	n
Cc1oc(-c2ccccc2Cl)nc1CSCC(=O)N1CCCC1	n	n	n	u	n	n
Cc1cccc2cc(CN(CC3CCCO3)C(=O)c3ccncc3)c(=O)[nH]c12 (stereo not drawn)	n	n	n	u	n	n
C/C(=N/NC(=O)CSc1nc2ccccc2n1C)c1ccc(O)cc1	n	n	x	12.6µM	x	x
Cc1cc(NC(=O)CSc2nncn2-c2ccccc2)no1	n	n	x	n	x	x
N#Cc1ccc(Oc2ccc(-c3cnc4ccccc4n3)cc2)cc1C#N	u	2.8µM	n	u	u	n
Cn1c(=O)c(C(=O)CCl)c(N)n(CC2CC2)c1=O	n	n	x	20µM	n	n
COc1ccc(C(=O)CSc2nnc(-c3ccccn3)n2Cc2ccco2)cc1	u	x	n	22µM	x	n
CCc1ccc(-c2csc3ncn(CC(=O)NCc4ccco4)c(=O)c23)cc1	n	x	x	x	x	x
Cc1ccc(C(=O)COC(=O)CNC(=O)COc2ccccc2C)cc1C	n	n	n	n	n	n
COc1cc(/C=N/NC(=O)c2ccncc2)ccc1Oc1ccc([N+](=O)[O-])cn1	n	n	x	u	x	x
Cc1ccccc1NC(=O)c1cc(N)ccc1N1CCCCC1	n	n	n	10µM	n	n
Cc1c(C(=O)OCC(=O)N2CC(C)OC(C)C2)oc2ccc(Br)cc12 (stereo not drawn)	u	u	n	0.18µM	u	n
SMILES	NPSR antagonist	IMPase Li inh	IMPase cell inh	ALDH1A1 inh	HPGD block	ALOX12 inhib
Cn1c(Cc2ccccc2)nnc1SCC(=O)c1ccc(Br)s1	n	n	n	14µM	28µM	n
S=c1[nH]nc(-c2ccncc2)n1/N=C/c1cccc2ccccc12	n	n	n	n	0.32µM	n
COc1ccccc1S(=O)(=O)Nc1ccc(-c2nnc3n2CCCCC3)cc1	n	n	n	u	31.6µM	n
COc1ccc(-c2n[nH]c(=S)n2/N=C/c2cccn2C)cc1	n	x	x	x	x	x
O=S(=O)(NCCOCC(F)(F)F)c1ccc2oc3ccccc3c2c1	n	n	n	8.9µM	u	n
Cc1ccc(NC(=O)C2CC(=O)NC(Nc3cccc(C)c3)=N2)cc1 (stereo not drawn)	n	n	n	n	n	n
O=S(=O)(NCCNc1ncc(C(F)(F)F)cc1Cl)C(F)(F)F	n	n	x	n	x	x
Cc1ccc(S(=O)(=O)N2CCN(C(=O)CSc3ncc(C(F)(F)F)cc3Cl)CC2)cc1	u	n	n	2.8µM	n	n
Cc1cc(C)nc(-n2nc(C)cc2NC(=O)c2cccc(S(=O)(=O)N3CCOCC3)c2)n1	n	n	n	n	n	n
CC(=O)c1ccc(Nc2ccc(-c3ccccc3C)nn2)cc1	n	n	x	7.1µM	x	x
COc1ccc(-c2c3c(nc4sc(C(=O)Nc5ccc(F)cc5)c(N)c24)CC(C)(C)CC3=O)cc1	x	x	n	x	x	x
COc1ccc(C(=O)Nn2c(SCC(=O)NC3CCCC3)nc3ccccc3c2=O)cc1	n	n	n	u	n	n
